{"source": "PubChem BioAssay (NCATS)", "note": "Active and inactive are the calls of the source. A call without a number means that no potency is given here. Calls come from the whole dose curve; as a rule, active = well fitted curve in the direction sought with a large enough effect; inconclusive = small, poorly fitted or top-dose-only effect, or another doubt; inactive = no such curve, though single readings can be large or run the other way."}
{"target": "Hexokinase-4 (Homo sapiens) + Glucokinase regulatory protein (Homo sapiens) (UniProt P35557+Q14397)", "sequence (P35557 whole entry, looked up)": "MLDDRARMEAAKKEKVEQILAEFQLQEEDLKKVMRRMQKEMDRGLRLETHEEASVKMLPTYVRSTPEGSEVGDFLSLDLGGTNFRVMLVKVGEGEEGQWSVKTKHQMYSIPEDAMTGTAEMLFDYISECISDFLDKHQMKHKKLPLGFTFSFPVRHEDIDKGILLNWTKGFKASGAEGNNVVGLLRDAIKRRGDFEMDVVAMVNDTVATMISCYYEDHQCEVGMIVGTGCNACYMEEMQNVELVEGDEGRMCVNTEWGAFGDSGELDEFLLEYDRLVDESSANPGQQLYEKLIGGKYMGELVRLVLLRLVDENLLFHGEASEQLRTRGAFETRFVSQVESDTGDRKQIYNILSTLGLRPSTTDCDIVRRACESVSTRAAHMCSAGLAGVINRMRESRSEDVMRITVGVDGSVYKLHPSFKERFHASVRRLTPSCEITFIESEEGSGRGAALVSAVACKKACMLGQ", "sequence (Q14397 whole entry, looked up)": "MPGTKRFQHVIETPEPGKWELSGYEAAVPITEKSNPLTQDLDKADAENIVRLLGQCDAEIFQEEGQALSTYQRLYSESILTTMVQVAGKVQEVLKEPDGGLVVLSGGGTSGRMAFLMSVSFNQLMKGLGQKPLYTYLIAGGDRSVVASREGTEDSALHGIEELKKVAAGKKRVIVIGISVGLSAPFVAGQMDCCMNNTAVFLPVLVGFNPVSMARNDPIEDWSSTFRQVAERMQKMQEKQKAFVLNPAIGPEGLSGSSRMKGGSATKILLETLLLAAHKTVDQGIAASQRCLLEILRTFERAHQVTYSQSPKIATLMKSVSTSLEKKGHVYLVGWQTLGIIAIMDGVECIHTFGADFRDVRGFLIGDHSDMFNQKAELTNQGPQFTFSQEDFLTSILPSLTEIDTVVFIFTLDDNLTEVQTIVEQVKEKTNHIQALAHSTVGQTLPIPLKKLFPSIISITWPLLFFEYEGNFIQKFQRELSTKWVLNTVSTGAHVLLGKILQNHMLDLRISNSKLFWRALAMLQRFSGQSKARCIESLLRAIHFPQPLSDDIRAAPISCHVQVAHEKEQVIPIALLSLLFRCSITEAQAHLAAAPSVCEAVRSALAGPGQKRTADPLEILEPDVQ", "assay": "qHTS assay for inhibitors of recombinant human GCK-GKRP interaction: HTRF assay (AID 743207)", "conditions": "recombinant GCK-GKRP HTRF binding, 60 min, with sorbitol-6-phosphate; series mostly up to 57.5 µM", "source_text": "Glucokinase (GCK) is a glucose sensor in hepatocytes and pancreatic beta-cells. Hepatic GCK is regulated by glucokinase regulatory protein (GKRP), which is predominantly localized to the liver. GKRP binds to GCK inhibiting its activity in the fasting state while in the presence of glucose the GKRP is displaced. There is an additional layer of regulation by fructose 1-phosphate and fructose 6-phosphate, which inhibit and enhance the GCK-GKRP interaction, respectively. GCK plays a role in glucose homeostasis and there is an interest in the development of strategies to activate GCK to lower blood glucose levels in type 2 diabetes. To date the majority of effort has focused on direct activation of GCK and the assays developed herein look to activate GCK by inhibiting its binding to GKRP. A compound that inhibits the interaction of GCK with GKRP could be important for the treatment of diabetes and can also be used as a tool compound to further elucidate GCK-GKRP biology. To that end, we have developed an HTS biochemical assay using HTRF technology for to interrogate the GCK-GKRP interaction. This assay was screened against a small compound library to look for modulators of activity.\n3 uL of 5 nM GST-GCK and 5 nM FLAG-GKRP proteins with 2 uM S6P (columns 1-2, 4-48; Millipore, Billerica, MA) are dispensed into Greiner, white solid-bottom 1536-well assay plates; columns 3 receive buffer without GCK as a control for maximum inhibition. Buffer contains 2 mM MgCl2, 25 mM KCl, 25 mM Hepes, 1 mM DTT, 0.1% Tween 20 and 0.025% BSA and the pH was adjusted to 7.1. Compounds (23 nL) are then transferred via Kalypsys pin tool equipped with 1536-pin array (10 nL slotted pins, V&P Scientific, San Diego, CA). The library compounds are in columns 5-48 and columns 1-4 serve as controls with DMSO in columns 1 and 3 and 26 mM 1:1.5 fold serial of gluckokinase activator (GKA-EMD) in column 2 and 26 mM of the glucokinase activator (GKA-EMD) in column 4. Following addition of compound, 1 uL of detection antibodies (anti-Flag XL 665 and anti-GST K in reconstitution buffer from Cisbio, Bedford, MA; 0.7 ng/well and 0.0945 ng/well, respectively) is added, and the mixture is allowed to equilibrate for 60 minutes at room temperature. Data are normalized to DMSO-treated control columns with (maximum signal) and without (minimum signal) enzyme. Plates were read on an Envision plate reader (PerkinElmer, Shelton, CT, USA) with excitation at 320 nm and dual-wavelength detection at the Fret donor wavelength (615 nm) and the FRET acceptor wavelength (665 nm)."}
{"compound": "CCCCCC(O)c1cccc(OCc2ccc3ccccc3n2)c1", "note": "(stereo not given)", "Potency": "inactive"}
{"compound": "CCCCCCCCCCCCCCCC(=O)NCC(COP(=O)([O-])OCC[N+](C)(C)C)OCC", "note": "(stereo not given)", "Potency": "inactive"}
{"compound": "O=C(Nc1cccc(C(=O)Nc2ccc(S(=O)(=O)O)c3cc(S(=O)(=O)O)cc(S(=O)(=O)O)c23)c1)Nc1cccc(C(=O)Nc2ccc(S(=O)(=O)O)c3cc(S(=O)(=O)O)cc(S(=O)(=O)O)c23)c1", "Potency": "inactive"}
{"compound": "CC(C)NCC(O)COc1cccc2ccccc12", "note": "(stereo not given)", "Potency": "inactive"}
{"compound": "O=C(O)CNC(=O)C(CS)Cc1ccccc1", "note": "(stereo not given)", "Potency": "inactive"}
{"compound": "COc1cc(OC)c(/C=C2/C(=O)Nc3ccccc32)c(OC)c1", "Potency": "inactive"}
{"compound": "N=c1ccn2c(n1)O[C@H]1[C@H](O)[C@@H](CO)O[C@H]12", "Potency": "inactive"}
{"compound": "N#C/C(=C\\c1c[nH]c2ccccc12)C(=O)c1ccc(O)c(O)c1", "Potency": "inactive"}
{"compound": "Cn1c(=O)c2[nH]c(-c3ccccc3)nc2n(C)c1=O", "Potency": "inactive"}
{"compound": "NC(N)=NC(=O)c1nc(Cl)c(N2CCCCCC2)nc1N", "Potency": "inactive"}
{"compound": "C=CC(C)=C[C@@]1(C)SC(=O)C(C)=C1O", "Potency": "inactive"}
{"compound": "C[C@@H](CN1CCC(Cc2ccccc2)CC1)[C@@H](O)c1ccc(O)cc1", "Potency": "inactive"}
{"compound": "Cc1cc(NC(=O)Nc2ccc3c(ccn3C)c2)sn1", "Potency": "inactive"}
{"compound": "N[C@@H](CC(=O)O)C(=O)O", "Potency": "inactive"}
{"compound": "NC[C@H]1O[C@@H](n2cnc3c(N)ncnc32)[C@H](O)[C@@H]1O", "Potency": "inactive"}
{"compound": "CC(N)C(=O)OC(C)(C)Cc1ccc(Cl)cc1", "note": "(stereo not given)", "Potency": "inactive"}
{"compound": "O=C(c1ccc(Cl)cc1)N1CCN(c2ccc([N+](=O)[O-])c3ncccc23)CC1", "Potency": "inactive"}
{"compound": "CN1CCc2ccccc2Cc2[nH]c3ccccc3c2CC1", "Potency": "inactive"}
{"compound": "Nc1ncnc2c1ncn2[C@@H]1O[C@H](COP(=O)(O)OP(=O)(O)OP(=O)(O)OP(=O)(O)OC[C@@H]2O[C@H](n3cnc4c(N)ncnc43)[C@@H](O)[C@H]2O)[C@@H](O)[C@H]1O", "Potency": "inactive"}
{"compound": "O=c1[nH]c2cc(C(F)(F)F)ccc2n1-c1cc(C(F)(F)F)ccc1O", "Potency": "inactive"}
{"compound": "CN(C)c1nc(N)c(C(=O)N=C(N)N)nc1Cl", "Potency": "inactive"}
{"compound": "NCC1OC(O[C@H]2[C@H](O)[C@@H](OC3C(O)C(N)CC(N)C3OC3OC(CO)C(O)C(O)C3N)O[C@@H]2CO)C(N)C(O)C1O", "note": "(stereo not given in full)", "Potency": "inactive"}
{"compound": "CCCC1(C)C(C#N)(C#N)C1(C#N)C#N", "Potency": "inactive"}
{"compound": "COc1cc(SC)ccc1C(=O)N1CCC(Cc2ccccc2)CC1", "Potency": "inactive"}
{"compound": "Cn1ncc(S(=O)(=O)Cc2ccccc2)c(Br)c1=O", "Potency": "inactive"}
{"compound": "CO/S(=N\\S(=O)(=O)c1ccc(Cl)cc1)c1ccc([N+](=O)[O-])cc1", "note": "(stereo not given)", "Potency": "inactive"}
{"compound": "C[N+]1(C)CCC(OC(=O)C(c2ccccc2)c2ccccc2)CC1", "Potency": "inactive"}
{"compound": "CN1[C@@H](CC(=O)c2ccccc2)CCC[C@H]1C[C@H](O)c1ccccc1", "Potency": "inactive"}
{"compound": "CCCCC/C=C\\CC(O)/C=C/c1cccc(CC(O)CCCCO)n1", "note": "(stereo not given)", "Potency": "inactive"}
{"compound": "O=C(O)CC[C@@H](C(=O)O)N1C(=O)c2ccccc2C1=O", "Potency": "inactive"}
{"compound": "CSc1ccccc1N1CCN(CCCCCC(=O)NC2CCCc3ccccc32)CC1", "note": "(stereo not given)", "Potency": "inactive"}
{"compound": "CC(C)(C)c1ccc(S(=O)(=O)/C=C/C#N)cc1", "Potency": "inactive"}
{"compound": "COc1cccc(C(=O)NCCN2CCN(c3ccc(Cl)cc3)CC2)c1", "Potency": "inactive"}
{"compound": "CC1CN(S(=O)(=O)c2cccc3cnccc23)CCN1", "note": "(stereo not given)", "Potency": "inactive"}
{"compound": "NC(=S)c1ccc[n+]([C@@H]2O[C@@H](COP(=O)([O-])OP(=O)(O)OC[C@H]3O[C@@H](n4cnc5c(N)ncnc54)[C@H](OP(=O)(O)O)[C@@H]3O)C(O)C2O)c1", "note": "(stereo not given in full)", "Potency": "inactive"}
{"compound": "CN1C2CCC1CC(OC(=O)C(O)c1ccccc1)C2", "note": "(stereo not given)", "Potency": "inactive"}
{"compound": "Oc1cc(O)cc(/C=C/c2ccc(O)c(O)c2)c1", "Potency": "inactive"}
{"compound": "CC(=O)N[C@H](C(=O)O)C(C)(C)SN=O", "Potency": "inactive"}
{"compound": "NC(=S)NCCC[C@H](N)C(=O)O", "Potency": "inactive"}
{"compound": "O=S(=O)(c1cccc2c(I)cccc12)N1CCCNCC1", "Potency": "inactive"}
